Experimental data from PubChem BioAssay (NCI).
Compounds without any hit were thinned out: in the full panel of roughly 83,000, 20% have a hit.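 Results are percent growth after 48 hours of single-concentration exposure. 100 means growth as in untreated cells, lower positive values show inhibition; negative values down to -100 show cell death.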 Unmarked numbers belong to inactive results. Active and inactive are the calls of the source. The calls were made as follows: active = growth percent below 10; inactive = the rest.

Key:
Test in all cases: NCI-60 one-dose screen, 48 h (100 = growth as untreated, 0 = no growth, -100 = all killed)
Conditions in all cases: 10 µM unless noted
NCI-H23 lung = test system: NCI-H23 lung
NCI-H226 lung = test system: NCI-H226 lung
NCI-H322M lung = test system: NCI-H322M lung
HOP-62 NSCLC = test system: HOP-62 NSCLC
NCI-H460 lung = test system: NCI-H460 lung
HOP-92 NSCLC = test system: HOP-92 NSCLC
NCI-H522 lung = test system: NCI-H522 lung
A549/ATCC NSCLC = test system: A549/ATCC NSCLC
786-0 renal = test system: 786-0 renal
COLO 205 colon = test system: COLO 205 colon
DU-145 prostate = test system: DU-145 prostate
K-562 leukemia = test system: K-562 leukemia
MALME-3M melanoma = test system: MALME-3M melanoma
MDA-MB-231 breast = test system: MDA-MB-231 breast
RXF 393 renal = test system: RXF 393 renal
SF-268 CNS = test system: SF-268 CNS
SF-295 CNS = test system: SF-295 CNS
SF-539 CNS = test system: SF-539 CNS
UACC-257 melanoma = test system: UACC-257 melanoma
M14 melanoma = test system: M14 melanoma

Compound | growth (NCI-H23 lung) | growth (NCI-H226 lung) | growth (NCI-H322M lung) | growth (HOP-62 NSCLC) | growth (NCI-H460 lung) | growth (HOP-92 NSCLC) | growth (NCI-H522 lung) | growth (A549/ATCC NSCLC) | growth (786-0 renal) | growth (COLO 205 colon) | growth (DU-145 prostate) | growth (K-562 leukemia) | growth (MALME-3M melanoma) | growth (MDA-MB-231 breast) | growth (RXF 393 renal) | growth (SF-268 CNS) | growth (SF-295 CNS) | growth (SF-539 CNS) | growth (UACC-257 melanoma) | growth (M14 melanoma)
CN1CCCCC1C(C)(O)c1ccccc1 (stereo not given) | 106% | 99.7% | 101% | 92.9% | 107% | 98.6% | 89.9% | 92% | 95.1% | 114% | 111% | 114% | 97.6% | 112% | 116% | 101% | 96.2% | 93.6% | 96.5% | 92.9%
COc1ccc2c(c1)c(-c1nc(-c3cn(C)c4ncccc34)cs1)cn2CCN1CCOCC1 | 40.2% | 43% | 62.3% | 12.5% | 23.9% | 31.3% | 19.9% | 30.5% | 44.4% | 33.2% | 36.3% | 9.83% (active) | 71.5% | 56.8% | 56.7% | 48.4% | 49.3% | 48% | 93.2% | 31.9%
C[Se]C(=O)c1ccccc1OC(C)=O | 53.9% | 6.57% (active) | 91.4% | 48.9% | 37.5% | 38.4% | 63.8% | 59.2% | 79.4% | 111% | 76.9% | 74.8% | 68.7% | 68.3% | 11.7% | 18.3% | 48.6% | 50.3% | 49.1% | 20.8%
COc1ccc(-n2c(C)nc3cc(OC)c(OC)cc3c2=O)cc1OC | 101% | 99.1% | 97% | 102% | 106% | 103% | 101% | 98% | 102% | 99.5% | 105% | 104% | 62.3% | 116% | 118% | 97.2% | 100% | 96.2% | 102% | 106%
Cc1c(O)c(CN(CCCl)CCCl)cc(CN(CCCl)CCCl)c1O | 102% | 95.6% | 94.8% | 102% | 31.4% | 47.3% | 79.4% | 67.8% | 99.6% | 78.1% | 107% | 103% | 93.1% | 93.5% | 97.6% | 88.4% | 93.9% | 82.5% | 92.8% | 92.4%
CC[C@H](C)[C@H](NC(=O)N[C@@H](C)c1ccccc1)C(=O)N(C)[C@H](C[C@@H](OC(C)=O)c1nc(C(=O)N[C@@H](Cc2ccccc2)C[C@H](C)C(=O)OC)cs1)C(C)C | 27% | 30.7% | 51.2% | 22.7% | 3.57% (active) | 73.1% | -39.1% (active) | 31.3% | 10.9% | -46.8% (active) | -4.64% (active) | 14% | 44.9% | -6.65% (active) | -8.76% (active) | 22.2% | 5.49% (active) | -27.6% (active) | 75.3% | -12.2% (active)
Clc1ccc(N2COOC3(OOC2)C2CC4CC(C2)CC3C4)cc1 | 22% | 95.8% | 76.4% | 45.9% | 61.5% | -23.1% (active) | -53.2% (active) | 47.4% | -4.34% (active) | 101% | 85% | 29.9% | 26.3% | 82.9% | 101% | 58.1% | 70.6% | 23.5% | 85.8% | 65.9%
CC(=O)OC[C@]1(C)C=C2C(=O)[C@](C)(O)C3(CC3)C(C)=C2[C@H]1O | -35.5% (active) | -15% (active) | -23.1% (active) | -29.4% (active) | -37.4% (active) | -25.8% (active) | -52.5% (active) | -21.4% (active) | -46.2% (active) | -33.5% (active) | -19.4% (active) | 27.2% | -78.8% (active) | -28.1% (active) | -79.4% (active) | -8.2% (active) | -19.3% (active) | -68.9% (active) | -28.9% (active) | -66.9% (active)
[Cl][Hg][c]1cc[c]([Hg][Cl])o1 | 63.5% | 99.1% | 96.9% | 72.9% | 68.6% | -29.1% (active) | 2.99% (active) | 88.4% | -74.8% (active) | 6.94% (active) | 70.6% | 7.68% (active) | -51.6% (active) | 22.7% | 62.1% | 51.3% | 93.4% | 75% | 65.5% | 14.8%
Fc1ccc(N2COOC3(OOC2)C2CC4CC(C2)CC3C4)cc1 | 69.4% | 105% | 91.1% | 83.6% | 101% | 29% | 85.2% | 90.2% | 12.6% | 116% | 90.8% | 26.7% | 106% | 95.5% | 115% | 91.5% | 87.5% | 82.5% | 89.6% | 89.5%
COc1ccc(S(=O)(=O)N(Cc2ccc3c(c2)C=CC(C)(C)O3)c2ccccc2)cc1OC | 47.6% | 55.4% | 102% | 87.1% | 76.7% | 88.2% | 61.5% | 79.1% | 87.1% | 64.7% | 96.6% | 63.2% | 83.4% | 96.6% | 77.2% | 87.4% | 70.6% | 97.3% | 61.9% | 87.6%
COc1ccc(/C=C\c2cc(OC)c(OC)c(OC)c2)c(NS(=O)(=O)c2ccc(F)cc2)c1O | 27.4% | 35.1% | 53.6% | 71.3% | 5.54% (active) | 43.3% | -18.6% (active) | 23.9% | 18.4% | 0.893% (active) | -19.1% (active) | 18.3% | 94.3% | 8.05% (active) | 23.5% | 15.1% | 4.99% (active) | 2.76% (active) | 66.5% | 6.43% (active)
CC(=O)Oc1ccccc1C(=O)NCCC[Se]C#N | -13.8% (active) | -22.8% (active) | 2.65% (active) | -38.8% (active) | 1.89% (active) | -18.5% (active) | 65.2% | 28.2% | 104% | 112% | -32.9% (active) | 30.2% | -24.5% (active) | -38.5% (active) | -7.78% (active) | -22.3% (active) | -15.7% (active) | -72.1% (active) | 42.1% | -13.1% (active)
CC1=C(CNO)C2=C(C)C3(CC3)[C@@](C)(O)C(=O)C2=C1 | -24.8% (active) | 25.3% | -15.8% (active) | 1.62% (active) | -0.969% (active) | -19.6% (active) | -7.65% (active) | -7.8% (active) | -17.5% (active) | -20.4% (active) | 4.97% (active) | 88.4% | -62.6% (active) | 10.3% | -70.3% (active) | 0.784% (active) | -4.83% (active) | -35.3% (active) | -24.3% (active) | 26.8%
Nc1ccc(Cl)cc1 | 99.3% | 92.1% | 106% | 90.3% | 109% | 85.5% | 89.3% | 78.7% | 97.7% | 95.9% | 102% | 100% | 104% | 104% | 105% | 104% | 99.2% | 96.6% | 86.4% | 99.5%
